High-throughput results as filed in PubChem.
Most compounds without a hit are left out; they make up all but 12% or so of the library.
NS1 inh – qHTS Assay for Inhibitors of Influenza NS1 Protein Function; 0.4% of 270,000 active; Potency, µM (titrated, usually from 46.1 µM), for the others: at the highest dose activity, positive = more growth; note: potency is the fitted concentration of half-maximal effect; actives are rising curves; nearly all actives have a fitted effect of over 50% in size
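S. cerevisiae expressing influenza A NS1, grown in glucose, washed, then diluted 1:100 into pH 6.0 -URA galactose medium with 23 nl compound. Growth recovery read as OD600; NS1-free strain serves as control.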
CHX counter – Cycloheximide Counterscreen for Small Molecule Inhibitors of Shiga Toxin. cell reporter, cycloheximide protein synthesis inhibition counterscreen. max response, %. 12% of 300,000 active. AID 2314, 2010; in the data active = max response mostly above about 13%, no sharp cut-off; inactive = mostly below about 14%; note: read at 38.3 µM for the half of the compounds with a filed dose; 0% is about no effect
SARS PLP yeast – qHTS of Yeast-based Assay for SARS-CoV PLP; S. cerevisiae expressing SARS-CoV PLpro, growth rescue; Potency, µM (doses to about 32.9 µM), without a hit: at the top dose activity, positive = growth rescue, actives largely listed as activators; 0.19% of 330,000 active; note: potency is the fitted concentration of half-maximal effect; 0% is about no effect; nearly all actives have a fitted effect of over 55% in size
Shiga inhibitor – A qHTS for Small Molecule Inhibitors of Shiga Toxin; Vero cells, Shiga toxin protein synthesis inhibition reporter; AID 2315, 2010; inhibition, % at 38.7 µM; 9.2% of 290,000 active; in the data active = inhibition mostly above about 28%, no sharp cut-off; inactive = mostly below about 43%; note: 0% is about no effect
The depositor's hits bear a star; i = inactive; u = inconclusive; x = no result shown. Unless noted, calls come from the whole dose curve.

SMILES	NS1 inh	CHX counter	SARS PLP yeast	Shiga inhibitor
CCc1cccc(NC(=O)c2ccc(Br)o2)c1	-48%	23*	-5%	105*
COc1cc(C(=O)OCCc2cc3ccccc3c(=O)o2)cc(OC)c1OC	x	x	2%	x
COCCOc1ccc(C(F)(F)F)cc1NC(=O)c1ccc(C(F)(F)F)cc1	11%	-1	21%	-4
Cc1cc(C)cc(Oc2ccc(-c3nnc(-c4ccccc4)o3)cc2[N+](=O)[O-])c1	4%	-5	1%	-10
COc1ccc(C2c3[nH]c4ccccc4c3CCN2C(=O)c2cn3ccccc3n2)c(F)c1 (stereo not drawn)	14%	30*	0%	53*
COc1ccccc1N1CCN(/N=C\c2ccccc2)CC1	25%	57*	3%	x
COCCCNC1=C(Cl)C(=O)c2ccccc2C1=O	-9%	33*	0%	49*
CCOC(=O)Cc1csc(NC(=O)Cc2cccs2)n1	6%	-3	-7%	2
c1ccc2cc3[nH]c(CN4CCOCC4)nc3cc2c1	-3%	17*	-15%	35*
COc1ccc(Nc2nc3ccccc3n2C)cc1	7%	35*	1%	40*
O=C(CSc1nc2ccccc2c(=O)n1Cc1ccco1)c1ccccc1	-4%	24*	-5%	52
COc1ccccc1OCCNC(=O)C1CC(=O)N(c2ccc3c(c2)OCCO3)C1 (stereo not drawn)	x	x	-5%	x
CCc1c(C#N)c(SCc2c(C)noc2C)nc2c1C(=O)CC(C)(C)C2	-32%	-3	-19%	1
Cc1ccc(OCCn2c(=S)[nH]c3c(N)ncnc32)cc1	-3%	-3	3%	4
CC(C)(CO)NCc1ccccc1OCC(=O)Nc1ccccc1	-5%	24*	-1%	64
O=C(NCc1cccs1)C1CCN(S(=O)(=O)c2cccc3cccnc23)CC1	-8%	-2	-4%	-14
O=c1[nH]c(=O)n(Cc2ccccc2)c2c1C(C(F)(F)F)(C(F)(F)F)N=C(c1ccco1)N2	0%	-1	1%	-14
O=C(CSc1ccccc1F)Nc1ccc2c(c1)OCO2	x	x	-4%	x
Cc1c(Cl)cccc1N=c1c([N+](=O)[O-])nn(-c2ccccc2)n1O	15%	-4	4%	-10
CCOC(=O)c1c(/C=N/Nc2ccccc2)c2sc(C)cc2n1C	x	x	-16%	x
N[C@@H](Cc1ccccc1)C(=O)N1CCC(C(=O)N[C@@H](Cc2c[nH]c3ccccc23)C(=O)O)CC1	3%	-3	-2%	3
CCOC(=O)N1CCN(C(=O)c2ccc3c(=O)n(CC4CCCO4)c(=S)[nH]c3c2)CC1 (stereo not drawn)	0%	4	-1%	-9
COc1ccc(NC(=S)NC(=O)C2CCCCC2)cc1	-12%	-3	1%	-5
CC1CCCC(C)N1C(=O)CSc1nc2ccccc2c(=O)[nH]1 (stereo not drawn)	2%	0	4%	17
COc1ccc(-c2cc(C(=O)N/N=C(\C)c3cccnc3)c3ccccc3n2)c(OC)c1	-10%	18	2%	42*
SMILES	NS1 inh	CHX counter	SARS PLP yeast	Shiga inhibitor
CC(=O)Oc1ccc(/C=N/NC(=S)Nc2ccccc2)cc1	17%	53*	u	35
CC(=O)c1csc(COc2ccc(Cl)cc2)n1	-7%	44*	-1%	38*
Cc1ccc(C2=CSC3=NCCN23)c(C)c1	5%	-1	3%	-19
OCCC1CN(Cc2nc(-c3ccccc3)cs2)CCN1C1CCCC1 (stereo not drawn)	-1%	-1	-1%	-3
CCCOc1ccc(N2C(=O)CC(N(O)c3ccccc3)C2=O)cc1 (stereo not drawn)	14%	20	-1%	113*
C=CCSc1nsc(N)n1	-7%	-2	-10%	-9
N#Cc1ccc(S(=O)(=O)N2CCN(C(=O)[C@@H]3CCCN3C(=O)c3cccs3)CC2)cc1	x	x	-1%	x
CCOC(=O)c1ccc(NC(=O)CCOc2ccc(C)cc2)cc1	-1%	-2	-2%	-12
Cc1cc(-c2nnc(CCC(=O)N(C)C(C)c3cccs3)o2)no1 (stereo not drawn)	2%	48*	-1%	77*
O=C(NC(=S)NCCC1=CCCCC1)c1ccccc1Br	16%	27*	-2%	9
N/C(=N\OC(=O)Cc1ccccc1)c1ccccn1	-1%	28*	12%	37
CC(=O)COc1ccc2c(c1C)O/C(=C\c1ccco1)C2=O	-1%	82*	5%	127*
COC(=O)N(C)c1nc2ccccc2s1	-17%	36*	-3%	65
C/C(N=NC(=[SH+])SCc1ccccc1)=C1\C=CC=CN1.[Cl][Cu]	2%	x	x	x
Cc1ccn2cc(CNS(=O)(=O)c3ccc4ccccc4c3)nc2c1	-7%	9	-3%	-6
COc1cccc(C(=O)C2CCCN(Cc3ccccn3)C2)c1 (stereo not drawn)	-3%	-2	0%	3
CC(=O)c1cnc(-c2ccccc2Cl)s1	-1%	11	0%	23
C/C(=N\NC(=O)c1cccs1)c1ccc2ccccc2c1	-4%	37*	2%	41*
CCOc1ccc(/C=N/NC(=O)c2cc(-c3ccco3)nc3ccccc23)cc1	26%	47*	-5%	103*
CC(=O)Nc1ccc(NC(=O)CSc2nnc(C)c(=O)[nH]2)cc1	x	-4	0%	-1
O=C(Nc1cccc(Cn2cccn2)c1)c1cc2c(s1)CCCC2	-88%	77*	-1%	143*
CCC(Oc1ccccc1)C(=O)Nc1ccc(-c2nnc(-c3ccco3)o2)cc1 (stereo not drawn)	-5%	36*	-7%	89*
Cc1cc(C(=O)COc2cccc(-n3cnnn3)c2)c(C)n1-c1ccccc1	-11%	16*	-10%	32
CCCCOC(=O)Nc1ccc(S(=O)(=O)Nn2cnnc2)cc1	4%	-2	4%	19
O=C(CCOc1ccccc1)Nc1ccc(Br)cc1	0%	38*	-2%	57*
SMILES	NS1 inh	CHX counter	SARS PLP yeast	Shiga inhibitor
COc1ccccc1Oc1ccc(NC(=O)c2ccccc2)cc1	1%	28*	0%	47
COc1ccc(NC(=O)Cn2nnc(C(=O)NCCc3ccc(OC)c(OC)c3)c2N)c(OC)c1	x	-3	5%	-8
Cc1csc(SCC(=O)Nc2ccccc2[N+](=O)[O-])n1	x	24	0%	63
O=C(CN(C(=O)CCC(=O)Nc1nccs1)c1cccc(F)c1)NCCc1ccccc1	-5%	-4	1%	-2
Cc1ccc(CCNS(=O)(=O)c2cc3c(cc2C)n(C)c(=O)c(=O)n3C)cc1	12%	-2	-2%	-2
CCc1cc(CNC(=O)CCc2nnc(CCCc3ccccc3)o2)on1	-2%	58*	-1%	79*
